# Results filed as inconclusive are left out. Entries that show only a call come without a potency. The source made the active and inactive calls. Calls come from the whole dose curve; as a rule, active = well fitted curve in the direction sought with a large enough effect; inconclusive = small, poorly fitted or top-dose-only effect, or another doubt; inactive = no such curve, though single readings can be large; an effect the other way counts as inactive or inconclusive.
# Experiments:
# [1] = molecular target: N-terminal Xaa-Pro-Lys N-methyltransferase 1 (Homo sapiens) (UniProt Q9BV86); experiment: qHTS Assay for Inhibitors of N-terminal methyltransferase 1 (NTMT1): LOPAC validation of the NTMT1 SAHH-coupled ThioGlo3 Assay (AID 1347143);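 note: SAH from peptide methylation measured as thiol fluorescence via SAHH coupling and ThioGlo3; nearly all actives have a fitted effect of over 70% in size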
# Sequence of N-terminal Xaa-Pro-Lys N-methyltransferase 1 (Homo sapiens) (Q9BV86 whole entry, looked up): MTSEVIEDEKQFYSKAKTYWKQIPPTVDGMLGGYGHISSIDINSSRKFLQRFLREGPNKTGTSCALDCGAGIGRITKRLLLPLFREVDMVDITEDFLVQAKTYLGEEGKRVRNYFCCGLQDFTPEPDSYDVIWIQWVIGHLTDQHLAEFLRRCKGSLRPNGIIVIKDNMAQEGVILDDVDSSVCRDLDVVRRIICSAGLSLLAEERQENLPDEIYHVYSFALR
# How it was run: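 NTMT1 125nM + cpds (various conc.), 1 min RT; add SAM 100uM/SAHH 10uM/ThioGlo3 15uM (addition mix). SAHH-coupled thiol detection, Ex340/Em450, t0 and 30 min RT; signal normalized to background. LOPAC 1280-cpd pilot.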
# [2] = test system: Zika virus NS2B-NS3 protease (unlinked); experiment: Optimization of GU AMC qHTS for Zika virus inhibitors: Unlinked NS2B-NS3 protease assay (AID 1347151); note: series mostly up to about 52 µM; nearly all actives have a fitted effect of over 80% in size
# How it was run: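 Noncovalent NS2B hydrophilic domain–NS3 protease complex (25 nM final) in 10 mM Tris-HCl pH 8.0, 0.01% Tween 20; AMC substrate, room temperature 15 min (~20% conversion); fluorescence change normalized, 4-parameter Hill fit.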
# [3] = test system: Zika virus NS2B-NS3 protease; experiment: Primary screen GU AMC qHTS for Zika virus inhibitors (AID 1347154); note: nearly all actives have a fitted effect of over 70% in size; note: potency is the fitted concentration of half-maximal effect
# How it was run: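 Fluorogenic AMC-substrate cleavage by noncovalent NS2B-NS3 protease complex (25 nM, pH 8.0 Tris buffer with Tween 20) followed for 15 minutes at room temperature (~20% conversion). Percent inhibition from ex340/em450 signal change, fitted by 4-parameter Hill equation.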
# Furin (Homo sapiens) = Furin (Homo sapiens) (UniProt P09958); experiment: Furin counterscreen qHTS for Zika virus inhibitors (AID 1347149); note: nearly all actives have a fitted effect of over 70% in size; note: potency is the fitted concentration of half-maximal effect
# Sequence of Furin (Homo sapiens) (P09958 whole entry, looked up): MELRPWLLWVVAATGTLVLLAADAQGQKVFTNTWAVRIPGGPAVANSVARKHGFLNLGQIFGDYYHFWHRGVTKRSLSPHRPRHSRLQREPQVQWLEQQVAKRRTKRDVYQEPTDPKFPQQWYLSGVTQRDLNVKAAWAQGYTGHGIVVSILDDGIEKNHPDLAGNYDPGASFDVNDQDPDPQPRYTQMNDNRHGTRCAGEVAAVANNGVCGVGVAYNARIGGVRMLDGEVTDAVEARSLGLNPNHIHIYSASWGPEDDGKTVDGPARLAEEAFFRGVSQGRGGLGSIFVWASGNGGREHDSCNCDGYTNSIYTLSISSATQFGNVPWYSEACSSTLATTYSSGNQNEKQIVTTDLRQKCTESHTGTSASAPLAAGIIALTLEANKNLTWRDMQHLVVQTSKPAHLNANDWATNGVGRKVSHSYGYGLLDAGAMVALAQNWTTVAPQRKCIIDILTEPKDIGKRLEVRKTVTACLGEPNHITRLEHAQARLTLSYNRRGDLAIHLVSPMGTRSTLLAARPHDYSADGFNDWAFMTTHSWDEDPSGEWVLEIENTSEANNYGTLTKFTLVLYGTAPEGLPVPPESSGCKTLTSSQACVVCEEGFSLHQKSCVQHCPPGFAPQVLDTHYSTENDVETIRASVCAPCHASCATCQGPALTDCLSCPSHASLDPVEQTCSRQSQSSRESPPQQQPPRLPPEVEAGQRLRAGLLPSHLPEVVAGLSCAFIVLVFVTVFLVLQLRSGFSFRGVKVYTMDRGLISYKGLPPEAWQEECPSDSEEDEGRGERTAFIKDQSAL
# How it was run: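 Counterscreen measures cleavage of 2 microM BOC-RVRR-AMC, below its ~15 microM Km, by 5 nM full-length human furin at pH 7.0 after a 15-min compound preincubation. Inhibition derives from the 15-min fluorescence increase at 37C.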
# [4] = test system: Zika virus NS2B-NS3 protease (linked construct); experiment: Confirmatory screen NINDS AMC qHTS for Zika virus inhibitors (AID 1347152); conditions: Purified linked NS2B-NS3, AMC substrate fluorescence; note: potency is the fitted concentration of half-maximal effect; nearly all actives have a fitted effect of over 70% in size
# How it was run: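 Linked NS2B-NS3 protease, 1 nM, in 10 mM Tris-HCl pH 8.0, 0.01% Tween 20; compounds preincubated 15 min at room temperature. Nle-KRR-AMC 10 microM (Km 18.3 µM); 15-min fluorescence change (340/450 nm) fitted to 4-parameter Hill.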
# [5] = test system: Zika virus NS2B-NS3 protease (unlinked complex); experiment: Confirmatory screen GU AMC qHTS for Zika virus inhibitors (AID 1347153); conditions: Recombinant NS2B-NS3 protease, AMC substrate fluorescence
# How it was run: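 Unlinked NS2B-NS3 complex (25 nM) in 10 mM Tris-HCl pH 8.0, 0.01% Tween 20 preincubated 15 min with compound, then 10 microM Bz-Nle-KRR-AMC (Km 18.3 µM). Fluorescence change over 15 min, normalized, Hill-fitted.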
# [6] = qHTS of pediatric cancer cell lines to identify multiple opportunities for drug repurposing: Confirmatory screen for Saos-2 cells (AID 1347127); note: nearly all actives have a fitted effect of over 60% in size; note: potency is the fitted concentration of half-maximal effect
# How it was run: (§1)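 Cells (500-1,000/well) rested 5 h, then received compounds for 48 h; metabolically active cells were measured by CellTiter-Glo luminescence. Final concentrations spanned up to 46 µM (MIPE, 11-point) or 0.59 nM-46 µM (NPC, 8-point) in primary screens, 11-point in follow-ups.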
# [7] = qHTS of pediatric cancer cell lines to identify multiple opportunities for drug repurposing: Confirmatory screen for OHS-50 cells (AID 1347128);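 note: compound exposure lasted 48 h at 37 degrees C; nearly all actives have a fitted effect of over 55% in size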
# How it was run: as §1
# [8] = qHTS of pediatric cancer cell lines to identify multiple opportunities for drug repurposing: Confirmatory screen for SK-N-SH cells (AID 1347129);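 note: cells exposed to compound for 48 h before viability read; nearly all actives have a fitted effect of over 60% in size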
# How it was run: as §1
# [9] = Confirmatory screen GU Rhodamine qHTS for Zika virus inhibitors qHTS (AID 1347157); conditions: purified enzyme assay, Rhodamine110 substrate fluorescence, 15 min
# How it was run: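 Percent inhibition came from the 15-min rise in Rhodamine110 fluorescence (1.5 microM substrate, ~15% conversion), normalized to no-inhibitor and no-enzyme wells and Hill-fitted. Unlinked protease, 25 nM, pH 8.0 Tris buffer; compounds up to 114 microM, 15-min preincubation.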
smiles,measurement,setting,value
C=C(C)[C@H]1CN[C@H](C(=O)O)[C@H]1CC(=O)O,outcome,[1],inactive
same,outcome,[2],inactive
same,Potency,[3],inactive
O=C(Nc1ccc(Br)cc1)c1cc(Br)cc(Br)c1O,Potency,Furin (Homo sapiens),27.1 µM (active)
same,Potency,[4],19.2 µM (active)
same,Potency,[5],21.5 µM (active)
same,Potency,[3],35.5 µM (active)
CC(C)N(CCC(C(N)=O)(c1ccccc1)c1ccccn1)C(C)C (stereo not given),outcome,[1],inactive
same,outcome,[2],inactive
same,Potency,[3],inactive
O=C(O)c1ccc(=O)[nH]c1,Potency,[3],inactive
CC(C)(C)NCC(O)c1ccccc1Cl (stereo not given),outcome,[1],inactive
same,outcome,[2],inactive
same,Potency,[3],inactive
CN1C(=O)COc2c(C(=O)NC3CN4CCC3CC4)cc(Cl)cc21 (stereo not given),Potency,[3],inactive
CCCN(CCC)C(=O)Cc1c(-c2ccc(Cl)cc2)nc2ccc(Cl)cn12,Potency,[6],inactive
same,Potency,[7],inactive
same,Potency,[8],inactive
O=C1OC(c2ccc(O)c(S(=O)(=O)O)c2)(c2ccc(O)c(S(=O)(=O)O)c2)c2c(Br)c(Br)c(Br)c(Br)c21,Potency,Furin (Homo sapiens),inactive
same,Potency,[9],3.16 µM (active)
O=c1oc2ccccc2c(O)c1Cc1c(O)c2ccccc2oc1=O,Potency,Furin (Homo sapiens),inactive
same,Potency,[3],inactive
CC(NC(C)(C)C)C(=O)c1cccc(Cl)c1 (stereo not given),Potency,[6],18.5 µM (active)
same,Potency,[8],inactive
same,outcome,[1],inactive
same,outcome,[2],inactive
same,Potency,[3],inactive
CCOP(=S)(OCC)Oc1ccc2c(C)c(Cl)c(=O)oc2c1,Potency,[6],inactive
same,Potency,[7],inactive
same,Potency,[8],inactive
same,Potency,[3],inactive
COP(=S)(OC)Oc1ccc(S(=O)(=O)N(C)C)cc1,Potency,[3],inactive
C[C@]12CC[C@@H]3c4ccc(OC(=O)N(CCCl)CCCl)cc4CC[C@H]3[C@@H]1CC[C@@H]2O,Potency,[4],21.5 µM (active)
same,Potency,[3],15.8 µM (active)
CCN(CC)CCc1c[nH]c2ccccc12,Potency,[3],inactive
